Source: PubChem BioAssay
Marburg entry inh: blocks Marburg virus binding to or entry into cells | Marburg virus pseudotyped entry inhibition, cell reporter | Potency, µM (highest dose often 37.8 µM), for inactives: at the top dose activity change, negative = inhibition, usual class: inhibitors | 300,000 compounds, 1.8% hits; calls by dose curve; tested in HEK293 cells; note: potency is the fitted concentration of half-maximal effect
HCMV antiviral: human cytomegalovirus inhibition; HFF cells, HCMV-luciferase reporter, 72 h; active compounds read low; activity change, negative = inhibition, % at 57.5 µM; 410,000 compounds, 4.5% hits; AID 1259415; in the data active = activity change below about -60%; inconclusive = no clear call, values can overlap the other calls; inactive = above about -39%
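Compounds were evaluated in HFFs infected with an HCMV luciferase reporter virus (MOI 1 PFU/cell). Luciferase in lysates collected 72 h post infection served as the replication measure.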
FBPA Giardia inh: blocks Giardia fructose-bisphosphate aldolase activity | purified Giardia FBPA | Potency, µM (series often up to 59.6 µM), for inactives: at the top dose activity, negative = inhibition, hits mostly inhibitors | 290,000 compounds, 0.71% hits | AID 2451; note: potency is the fitted concentration of half-maximal effect; nearly all actives have a fitted effect of over 55% in size
Target sequence (A8B2U2 whole entry, looked up): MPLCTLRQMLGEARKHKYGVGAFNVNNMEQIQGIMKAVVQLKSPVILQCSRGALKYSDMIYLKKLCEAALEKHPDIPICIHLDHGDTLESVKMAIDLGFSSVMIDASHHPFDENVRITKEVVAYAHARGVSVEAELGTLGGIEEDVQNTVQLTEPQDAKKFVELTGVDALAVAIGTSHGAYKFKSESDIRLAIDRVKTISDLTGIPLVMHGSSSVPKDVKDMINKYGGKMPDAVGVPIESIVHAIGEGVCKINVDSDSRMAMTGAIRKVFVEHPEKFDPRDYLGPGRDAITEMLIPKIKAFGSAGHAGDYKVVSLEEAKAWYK
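40 nM FBPA preincubated 10 min at RT with compound (up to 57.5 uM final), then substrate plus GAPDH/TPI/NAD/arsenate coupling and diaphorase/resazurin added. Fluorescence read after 20 min at RT, 525/598 nm.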
FMDV antiviral: blocks foot and mouth disease virus | FMDV antiviral cell-based qHTS | Potency, µM (highest dose often 57.9 µM), for the others: at the highest dose activity change, negative = inhibition, actives largely listed as inhibitors | 410,000 compounds, 1.2% hits | AID 1159524; calls by dose curve; tested in HEK293T cells; note: read-out not given here; potency is the fitted concentration of half-maximal effect; nearly all actives have a fitted effect of over 45% in size
HCV inhibitor: inhibitors of hepatitis C virus infection | Huh7.5.1 HCVcc-Cre infection, luciferase reporter, 44 h | AID 651820 | Potency, µM (top dose mostly 41.8 µM), inactives show at the top dose activity change, negative = inhibition, hits mostly inhibitors | 340,000 compounds, 3.4% hits; note: potency is the fitted concentration of half-maximal effect
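Infectious HCVcc-Cre (~0.5 moi) was added to cells just after compound, with cells seeded 4 h earlier at 1,000 per well. Luciferase activity after 44 h culture reported infection; substrate was incubated 15 min at room temperature before reading.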
LASV entry inh: inhibitors of Lassa virus binding or cell entry; 300,000 compounds, 1.2% hits; Potency, µM (highest dose often 37.9 µM), for the others: top-dose activity change, negative = inhibition, usual class: inhibitors; Lassa virus pseudotype entry inhibition, cell reporter; calls by dose curve; tested in HEK293 cells; note: potency is the fitted concentration of half-maximal effect; nearly all actives have a fitted effect of over 50% in size
Active calls of the source: *; ? = inconclusive; · = no result given; [ ] = remark or other dose. Most compounds without a hit are left out; they make up all but 8.3% or so of the library. Unless noted, calls come from the whole dose curve; as a rule, active = well fitted curve in the direction sought with a large enough effect; inconclusive = small, poorly fitted or top-dose-only effect, or another doubt; inactive = no such curve, though single readings can be large; an effect the other way counts as inactive or inconclusive. % is set by controls: 0 for no effect and ±100 for the full control effect.

SMILES | Marburg entry inh | HCMV antiviral | FBPA Giardia inh | FMDV antiviral | HCV inhibitor | LASV entry inh
CC(=O)OCON[N+]([O-])=NC(C)C | · | · | -28% | · | · | ·
CC1=C(C(=O)Nc2cc(C)cc(C)c2)C2(CCCCC2)OC1=O | 3%[46.1 µM] | 16 | · | -9% | · | 26%[46.1 µM]
CC(Nc1nc(-c2ccc(F)cc2)cs1)c1nc2cc(Cl)c(N3CCCCC3)cc2n1CCCO (centres undefined) | · | -65* | · | -27% | ? | ·
Cc1ccc(NS(=O)(=O)c2ccc(C(=O)N3CCN(c4ncccn4)CC3)cc2)cc1 | ? | -77* | 11% | ? | ? | 7.9µM*
CCOC(=O)c1cc(S(=O)(=O)N2CCc3ccccc32)cn1C | · | -39 | · | -3% | ? | ·
Cc1c(C(C)C)c(=O)n(-c2ccc(S(=O)(=O)NC3CCCCC3)cc2)n1C | ? | -89* | 0% | -29% | 5µM* | ?
N#Cc1cc2cc3c(cc2nc1SCC(=O)N1CCCC1)OCCO3 | ? | · | -9% | 17% | -10% | ?
CC1=C(C(=O)N2CCN(c3ccc(Cl)cc3)CC2)C2(CCC(C)CC2)OC1=O (centres undefined) | ? | 19 | · | -22% | · | -17%[46.1 µM]
Cc1cc(NC(=O)CSCC(=O)Nc2ccccc2N2CCCCC2)no1 | ? | -21 | · | -5% | -2% | ?
O=[N+]([O-])c1c(C(Cl)Cl)nn(-c2ccccc2)c1N1CCCC1 | -8% | -38 | 11% | · | ? | -17%
COc1ccc(-c2nc(C#N)c(NCc3cccnc3)o2)cc1OC | -3% | 113 | 5% | 22% | -19% | -12%
CCOC(=O)c1ccc(N2C(=O)c3n[nH]c(-c4ccco4)c3C2c2ccc(O)c(OC)c2)cc1 (centres undefined) | ? | -23 | · | ? | · | -24%[46.1 µM]
COc1cc(C(=O)N/N=C/c2ccc(OC)c(CN3CCN(c4ccc(F)cc4)CC3)c2)ccc1O | ? | -25 | -11% | ? | 25µM* | -23%
S=C(NCCc1ccc(Cl)cc1)NC1CCCC1 | · | -69* | -3% | 50% | ? | ·
Cc1ccc(C(=O)Nc2cccc(-c3nc(CNC(=O)c4ccc(F)cc4Cl)c(C)o3)c2)s1 | · | · | · | 26% | · | ·
CCC(=O)N1c2ccccc2CC1C(=O)NCc1ccc(CC)cc1 (centres undefined) | · | 16 | · | -25% | · | 8%[46.1 µM]
CC(=O)N1[C@@H]2c3ccc(-c4cccnc4)c(=O)n3C[C@@H]2[C@@H](CO)[C@@H]1C(=O)NCc1ccccc1Cl | · | 9 | · | · | · | ·
C[C@@H]1CC[C@H]2C(=O)N(Cc3ccccc3)C[C@@H](O)CN2[C@@H]1c1cccc(Br)c1 | -22%[14.2 µM] | · | · | · | · | 7%[14.3 µM]
Cc1ccc(SCC(=O)NCC2COc3ccccc3O2)cc1 (centres undefined) | -17% | -65* | · | 4% | 14% | 9%
O=C(Nc1ccc2nc3n(c(=O)c2c1)CCCC3)c1cncc(Br)c1 | · | -63* | · | -9% | ? | ·
COc1ccc(C(c2nnnn2Cc2ccc(F)cc2)N2CCN(c3ccc(OC)cc3)CC2)cc1 (centres undefined) | ? | 30 | -2% | 0% | -22% | 3.2µM*
CCC(C)n1c(=N)c(C(=O)NCc2ccccc2)cc2c(=O)n3cc(C)ccc3nc21 (centres undefined) | 1%[46.1 µM] | -73* | · | -11% | · | 1%[46.1 µM]
COc1cc(SC)ccc1C(=O)N1CCN(Cc2ccccc2)CC1 | -20% | 50 | 5% | -23% | 25µM* | ?
O=C(Nc1nc2cc3c(cc2s1)OCO3)C1CC1 | ? | -15 | 3% | 1% | 10µM* | -4%
O=C(c1cccc(F)c1)N1CCC2(CC1)CN(c1ccccn1)C2 | · | · | -1% | -17% | · | ·
SMILES | Marburg entry inh | HCMV antiviral | FBPA Giardia inh | FMDV antiviral | HCV inhibitor | LASV entry inh
Cc1sc2ncnc(N(C)Cc3ccco3)c2c1C | -6% | -71* | 1% | 22µM* | ? | -13%
COc1cccc(CNC(=O)c2c(OC)cc(=O)n3c2CCN(C(=O)C2=C(C)OCCO2)CC3)c1 | · | · | · | 31% | · | ·
CN(Cc1ccccc1)C(=O)c1ccc2c(c1)N(Cc1ccc(Cl)cc1)C(=O)c1ccccc1S2=O (centres undefined) | 0%[46.1 µM] | ? | · | 0% | · | 25%[46.1 µM]
CCCSc1nnc(Sc2nnnn2-c2ccccc2)s1 | ? | -78* | 0% | ? | ? | ?
C=CCC[C@@H](Cc1ccc(F)cc1)C(=O)OC[C@@H](Cc1ccccc1)NC(=O)[C@H](CC=C)CC(=O)NCCO | · | -20 | · | -28% | 7.1µM* | ·
Cc1nc2c(sc(=S)n2Cc2ccco2)c(=O)n1CC(=O)Nc1ccccc1F | · | 11 | -6% | -12% | ? | ·
COc1ccc(Cn2c(=O)n(-c3ccc(F)c(Cl)c3)c(=O)c3c2c2cc(OC)ccc2n3C)cc1 | · | -16 | · | -14% | · | 26%[46.1 µM]
c1ccc(-n2cccc2CNC2CCCCC2)cc1 | 21µM* | · | -25% | · | 6% | 2%
O=C1CCC(C(=O)OCC(=O)Nc2ccc(Cl)cc2C(F)(F)F)=NN1 | · | -19 | · | -24% | 8% | ·
COc1cccc(-c2cc3c(Nc4cccc(NC(C)=O)c4)nccc3n2C)c1 | · | -19 | · | · | · | ·
CCSc1nnc(-c2ccc(C)cc2)c2ccccc12 | ? | -62* | 17% | 0% | ? | ?
COc1ccc(C(=O)CSc2nc(C)cc(=O)[nH]2)cc1 | 22% | 3 | -10% | 28% | 19% | -2%
COc1ccc(NC(=O)C(=O)NCC(c2cccnc2)N2CCc3ccccc3C2)cc1 (centres undefined) | · | -10 | · | ? | · | ?
CCN(CC)CCn1c(-c2ccccc2)nc2c(NC3CCCCC3)nc(C)nc21 | · | · | 1% | · | · | ·
COc1ccc(-c2nnc(SCC(=O)c3cc(C)n(Cc4cccs4)c3C)o2)cc1 | -1% | -18 | -8% | -3% | 1% | 18%
O=C1OCc2ccc(NC(=O)c3c(F)cccc3Cl)cc21 | ? | -85* | · | 29% | -8% | 1%[46.1 µM]
COc1ccc(C(=O)N(Cc2cc3cccc(C)c3nc2N(C)C)CC2CCCO2)cc1 (centres undefined) | · | · | · | -3% | · | ·
CC(C)CNC(=O)c1ccc(COc2ccc(Cl)cc2Cl)o1 | -17% | -14 | · | 0% | 13µM* | 11µM*
CC(=O)N1CCCc2cc(S(=O)(=O)Nc3ccc(C)c(F)c3)ccc21 | · | -6 | · | 32% | · | 10%[46.1 µM]
CC1=C(C#N)C(c2ccccc2)C2=C(N1)c1ccccc1C2=O (centres undefined) | ? | -71* | -17% | ? | ? | ?
O=C(Nc1ccccc1)Nc1cccc(Cl)c1Cl | ? | 104 | -10% | 26% | ? | ?
O=C(CC1CCCCC1)N1CCCC(c2nc(-c3ccc(S(=O)(=O)N4CCCC4)cc3)no2)C1 (centres undefined) | -26% | -71* | 3% | · | ? | -24%
